Measurements from PubChem BioAssay (NCI).
Compounds without any hit were thinned out: in the full panel of roughly 79,000, 15% have a hit. A number with no mark means an inactive call. Active and inactive are the calls of the source. No stated cut-off is given here; in the data, active means growth inhibition above about 70%; inactive means the rest.

What was measured:
[1] = NCI Yeast Anticancer Drug Screen. Data for the rad50 strain (AID 155);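 further: 0% = growth of vehicle-only cultures of the same strain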; conditions: S. cerevisiae rad50 strain growth inhibition; at 50.0 µM; stronger effect = higher value
Procedure, shortened: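 Cells are treated with compound, grown, and their growth is then scored against vehicle-only cultures of the same repair-deficient yeast strain.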

[2] = NCI Yeast Anticancer Drug Screen. Data for the mec2-1 strain (AID 157); conditions: S. cerevisiae mec2-1 strain, at 50.0 µM, stronger effect = higher value
Procedure, shortened: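 Yeast mec2-1 mutant treated with compound. Readout: growth inhibition vs vehicle controls.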

[3] = NCI Yeast Anticancer Drug Screen. Data for the sgs1 mgt1 strain (AID 161);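 further: 0% = growth of cultures given vehicle only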; conditions: S. cerevisiae sgs1 mgt1 strain, at 50.0 µM, stronger effect = higher value
Procedure, shortened: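 Test agents were incubated with a DNA-repair-mutant yeast strain. Growth was then read and compared against vehicle-treated controls.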

[4] = NCI Yeast Anticancer Drug Screen. Data for the cln2 rad14 strain (AID 165);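 further: 0% = growth equal to vehicle treated cultures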; conditions: S. cerevisiae cln2 rad14 strain, at 50.0 µM, stronger effect = higher value
Procedure, shortened: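 cln2 rad14 yeast strain; compound exposure; growth inhibition read vs vehicle controls.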

[5] = NCI Yeast Anticancer Drug Screen. Data for the bub3 strain (AID 167); conditions: S. cerevisiae bub3 mutant strain, at 50.0 µM, stronger effect = higher value
Procedure, shortened: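 Part of a panel of yeast mutants defective in DNA damage repair or cell cycle regulation. Each strain is grown with compound, and inhibition is calculated relative to solvent-treated cultures.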

[6] = NCI Yeast Anticancer Drug Screen. Data for the mlh1 rad18 strain (AID 175); conditions: S. cerevisiae mlh1 rad18 strain growth inhibition; at 50.0 µM; stronger effect = higher value
Procedure, shortened: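 Yeast w/ defined DNA-repair lesions; compound exposure; growth vs vehicle controls → % inhibition.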

| SMILES | growth inhibition [1] [%] | growth inhibition [2] [%] | growth inhibition [3] [%] | growth inhibition [4] [%] | growth inhibition [5] | growth inhibition [6] [%] |
| --- | --- | --- | --- | --- | --- | --- |
| CCCCCCCCCCCCCCCCCC(=O)OCC(CO)OC(=O)CCCCCCCCCCCCCCCCC (stereo unspecified) | 4.45 | -9.65 | 7.3 | 6.95 | 34.1% | 29.7 |
| ClC1C2C=CC(C2)C12OCCO2 (stereo unspecified) | 2.35 | 11.7 | -1.6 | 6.85 | -10.7% | -18.4 |
| O=S(=O)(c1ccccc1)N1CCCN(S(=O)(=O)c2ccccc2)CC1 | -11.9 | -0.45 | 2.15 | 3.1 | 3.35% | 0.7 |
| c1ccc(Cc2[nH]nc(-c3ccccc3)c2N=Nc2ccccc2)cc1 | 5.55 | -34.9 | 2.65 | -16.4 | 8.45% | -6.1 |
| CCC1(CC)COC2(CCC(C)CC2)OC1 | -6.4 | -2.95 | -5.05 | -16.1 | -14.7% | 7.5 |
| O=C1C2=C(c3ccccc31)C(c1ccccc1Cl)N1C(=O)CCSC1=N2 (stereo unspecified) | 2.9 | 0.4 | 13.9 | 8.85 | 4.65% | -3.45 |
| [O-]c1c[n+](CC[n+]2cc([O-])on2)no1 | 13.7 | -8.45 | -13.2 | 40.5 | -19.6% | -14.7 |
| N#C/C(=C\c1ccccc1)c1cccc(Br)c1 | 3.9 | -6.1 | 17.4 | -22.9 | 48.1% | -1 |
| COc1cc(=O)n(-c2ccccc2)nc1C#N | 2.25 | -0.7 | 1.35 | -46.1 | 8.85% | -1.2 |
| O=C1CCCCCCCCCCC1Sc1ccccc1 (stereo unspecified) | -23.2 | -36.6 | -6.8 | 3.1 | 7.3% | -28.9 |
| CC[N+](C)(CC)c1cccc(OC(=O)Nc2ccc(OC)cc2)c1 | 6 | 5.25 | 3.35 | -5.7 | 1.05% | 14.3 |
| O=C(O)C(Cc1ccccc1)N1C(=O)c2ccccc2C1=O (stereo unspecified) | 1.7 | -17.5 | -35.6 | -19.6 | -36.5% | 5.55 |
| O=C(Nc1ccc(F)c([N+](=O)[O-])c1)Nc1cc(C(F)(F)F)ccc1Cl | 9.4 | 1 | 0.55 | -0.4 | -4.65% | 24.2 |
| O=[N+]([O-])c1ccc(C2CC(c3ccccc3)=NN2c2ccccc2)cc1 (stereo unspecified) | 7.65 | -8.85 | 1.3 | -8.9 | 17.9% | -9.05 |
| CCCCCC/C(=C\c1ccc(O)cc1)C(=O)O | 17.6 | 36.1 | 32.8 | 47.9 | 39.6% | 41.8 |
| CC1(C)CC(c2c[nH]c3ccccc23)=CC2=Nc3ccccc3C21O (stereo unspecified) | -41.9 | 6.7 | 3.8 | 15 | 2.65% | 16.7 |
| CC(O)CC(C)(C)O (stereo unspecified) | 28.1 | 13.1 | 8.55 | 9.9 | 15.3% | 4.2 |
| CC(C)(C)C(=O)Cn1nnnc1C(=O)C(C)(C)C | -10.7 | -35.5 | -15.8 | -36.9 | -5.85% | -19.4 |
| COC(=O)/C(=N/NC(N)=O)C(C(=O)OC)C(=O)C(=O)Nc1ccc(Cl)cc1 (stereo unspecified) | 1.4 | -21.8 | -16.9 | 13.8 | -14.4% | -34.5 |
| CCN(CC)CCOc1cc(C)ccc1C(C)C | -6.05 | -12.6 | 2.95 | -32 | -8.1% | 26.4 |
| Cc1ccc(-n2cc(/C(N)=N/O)c3ccccc3c2=O)cc1 | -29.8 | -32.4 | -32.8 | -28.6 | -22.8% | -32.5 |

| SMILES | growth inhibition [1] [%] | growth inhibition [2] [%] | growth inhibition [3] [%] | growth inhibition [4] [%] | growth inhibition [5] | growth inhibition [6] [%] |
| --- | --- | --- | --- | --- | --- | --- |
| C=CS(=O)(=O)CCCCCCCCCCCCCCCCCC | -2.35 | 10.7 | -18.4 | -12.8 | 5.3% | 8.9 |
| Cc1c(C(=O)Nc2ccccc2)nnn1-c1ccnc2cc(C(F)(F)F)ccc12 | -13.8 | -6.75 | -8.85 | -4.05 | -5.6% | 2 |
| O=C1CCC(c2ccccc2)C(O)(C(=O)O)C1 (stereo unspecified) | 6.45 | -8.1 | -13.9 | -5.1 | -14.3% | -24.9 |
| O=C(COc1ccc2c(=O)cc(-c3ccc(Cl)cc3)oc2c1)N1CCN(c2ccccc2)CC1 | 9.15 | 7.05 | -8.8 | 29.1 | 3.95% | 10.9 |
| CC(SC(C)c1ccccc1)c1ccccc1 (stereo unspecified) | -5.8 | -16.6 | -8.65 | -11.9 | -8.1% | 3.65 |
| CCOC(=O)CCCCC(N)=O | -4.3 | -7.6 | -15.7 | 1.15 | 11.4% | 2.7 |
| CC(=O)Nc1nc2ncc(CN(C(C)=O)c3ccc(C(=O)O)cc3)nc2c(=O)[nH]1 | -19.3 | -8.6 | -38.1 | -8.65 | -21.1% | -10.2 |
| Cc1ncc(CSc2ccccc2N)c(CO)c1O | -10.8 | -10.1 | -22.5 | 48.2 | 5.5% | -4.55 |
| Nc1c(Cl)ncnc1NCCc1ccccc1 | -3.35 | -16.1 | -15.4 | -45.1 | -11.8% | -11.8 |
| O=C1OCC2Cc3ccccc3C(c3ccccc3)=C12 (stereo unspecified) | -3.85 | -6.3 | -1.3 | -31.5 | 11.3% | -1 |
| Oc1ccccc1CN1CCOCC1 | 22.4 | 9.3 | 26.9 | 13.8 | -7.2% | 28.5 |
| CC(C)(C)c1c(C#N)nnc2cc(-c3ccccc3)nn12 | 7 | 8.85 | 21.9 | 25.1 | -17.3% | 9.15 |
| CCC(C)(C)C1CCCCC1OC(C)=O (stereo unspecified) | 7.95 | -2.6 | 2.55 | 7.95 | 2.9% | 1.25 |
| O=COCCc1ccccc1 | -17.9 | -6.2 | 8.35 | 5.4 | -8.15% | 3.7 |
| CCOC(=O)NN(C(=O)OCC)C(C(=O)C1=CCCCC1)N(NC(=O)OCC)C(=O)OCC | -9.95 | -1.15 | 4.5 | 0.2 | 0.3% | -2.85 |
| COC(=O)/C=C(/N)CC(=O)OC | 16.9 | -25.4 | -8.35 | 10.9 | -15.9% | 1.75 |
| O=C1c2ccc([N+](=O)[O-])cc2C(=O)N1CC(F)(F)F | -0.9 | 8.35 | 10.6 | 14.8 | -3% | 3.8 |
| Cc1cc(C)c(N=Nc2cc(C)c(N)cc2N)c(S(=O)(=O)O)c1 | -21.6 | -1.35 | -2.1 | -61.5 | 7.3% | 10.8 |
| Cc1n(C)c(C(O)c2ccccc2)c(Br)[n+]1C (stereo unspecified) | 9.3 | 1.4 | 8.25 | -12.1 | 77.7% (active) | 12.6 |
| CC(C)CC(=O)Cc1ccccc1 | 18.8 | 14.7 | 19.2 | -52.7 | -2.2% | -0.2 |
